# Reference: PubChem BioAssay AID729 (The Scripps Research Institute Molecular Screening Center, 2007)
# In all, about 97,000 compounds went through this assay and about 450 (0.46%) were called active. Rule as the data show it: active = activation above about 16%; inactive = the rest. What follows is part of a selection rich in actives, with near analogues and random picks from the rest.
# Target: Sphingosine 1-phosphate receptor 2 (Homo sapiens) (UniProt O95136)
# Assay: S1P2 receptor agonists, primary screen, cell-based (AID 729);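 also: 0% = vehicle low control and 100% = maximal reference agonist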
# Conditions: S1P2-expressing cell line, agonist reporter read-out; at 4.5 µM; stronger effect = higher value
# Sphingosine 1-phosphate receptor 2 (Homo sapiens), sequence (O95136 whole entry, looked up): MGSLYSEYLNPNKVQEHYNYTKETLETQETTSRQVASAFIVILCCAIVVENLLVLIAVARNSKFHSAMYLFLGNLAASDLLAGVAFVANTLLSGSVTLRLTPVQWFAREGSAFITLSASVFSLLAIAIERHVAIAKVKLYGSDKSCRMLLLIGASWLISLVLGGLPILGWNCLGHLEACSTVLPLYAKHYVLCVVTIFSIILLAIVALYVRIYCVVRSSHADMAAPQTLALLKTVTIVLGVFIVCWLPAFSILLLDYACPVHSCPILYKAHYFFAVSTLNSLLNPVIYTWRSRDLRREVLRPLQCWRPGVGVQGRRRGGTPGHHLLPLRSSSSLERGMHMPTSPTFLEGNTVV
row,Compound,activation
1,COc1cc(Cn2c(N)c(C(=O)NCc3ccco3)c3nc4ccccc4nc32)cc(OC)c1OC,28.7% (active)
2,CCOC(=O)c1c(N)n(CCN2CCOCC2)c2nc3ccccc3nc12,-0.82% (inactive)
3,OC(Cn1c2ccccc2c2ccccc21)C[n+]1ccccc1 (stereo not given),-10.8% (inactive)
4,CCOC(=O)c1c(N)n(Cc2ccccc2)c2nc3ccccc3nc12,1.34% (inactive)
5,O=c1c2ccccc2nc(-c2ccc(Cl)cc2Cl)n1-c1ccncc1,-3.53% (inactive)
